D1 agonist: Allosteric Agonists of the Human D1 Dopamine Receptor: qHTS; D(1A) dopamine receptor (Homo sapiens), P21728; HEK293 T-REx D1 cells, calcium flux, agonist mode; activation, % at 2 µM; 360,000 tested, 1% active; in the data active = activation above about 30%; also: 0% is about no effect
Target sequence (P21728 whole entry, looked up): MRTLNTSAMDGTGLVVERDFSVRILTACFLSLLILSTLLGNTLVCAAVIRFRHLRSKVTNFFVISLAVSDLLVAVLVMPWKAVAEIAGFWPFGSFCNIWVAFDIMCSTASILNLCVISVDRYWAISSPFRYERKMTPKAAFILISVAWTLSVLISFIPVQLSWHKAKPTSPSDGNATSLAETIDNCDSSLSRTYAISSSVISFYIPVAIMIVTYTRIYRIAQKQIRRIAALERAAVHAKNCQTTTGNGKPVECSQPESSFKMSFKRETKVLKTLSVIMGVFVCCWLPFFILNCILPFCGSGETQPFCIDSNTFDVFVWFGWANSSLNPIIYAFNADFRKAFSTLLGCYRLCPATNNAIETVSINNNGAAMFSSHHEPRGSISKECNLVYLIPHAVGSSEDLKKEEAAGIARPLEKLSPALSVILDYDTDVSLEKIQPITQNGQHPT
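Agonism was scored from calcium flux recorded over 180 s (1 read/s) after pintool compound addition, following a 10-cycle baseline. Cells were inducible force-coupled HEK293 TREx D1, plated overnight at 30 C and loaded with no-wash calcium dye.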
D1 PAM: Potentiators of Human D1 Dopamine Receptor: qHTS. D(1A) dopamine receptor (Homo sapiens), P21728. potentiation, % at 10 µM. 360,000 tested, 0.036% active. HEK293 TREx D1 cells, calcium flux, dopamine EC20 potentiation; in the data active = potentiation above about 30%; also: 0% is about no effect
D3 ag: qHTS of D3 Dopamine Receptor Agonist: qHTS; AID 652048, 2013; 410,000 tested, 0.58% active; D(3) dopamine receptor (Homo sapiens), P35462; D3R DiscoveRx beta-arrestin cells, luminescence, 90 min; max activation, %; in the data active = max activation above about 30%; also: 0% is about no effect
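Agonist-mode cell screen: cells plated at 1500/well and incubated overnight at 37 °C, then exposed to library compounds for 90 min at 37 °C. Detection reagent was added for 30–60 min at room temperature, and luminescence was read.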
ERG Ets-DNA blk: qHTS for Small Molecule Inhibitors of the ERG Ets/DNA interaction | AID 624246, 2012 | 370,000 tested, 0.028% active | Transcriptional regulator ERG (Homo sapiens), P11308 | fluorescence polarization, His-ERG Ets domain / labelled DNA | Potency, µM (doses to about 76.9 µM), without a hit: at the highest dose FP activity, negative = inhibition, usual class: inhibitors; active = well fitted inhibition curve with a large enough effect in the polarisation, with a control signal flat; inconclusive = small, poorly fitted or top-dose-only effect, or effect the other way, or a change in a side signal; inactive = no such curve, though single readings can be large or run the other way; the % refers to the polarisation;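 also: polarization taken with two DNA probes labelled with fluorescein and Texas red; potency is read from the fitted curve at half-maximal effect; % of control where 0% means no effect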
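His-tagged ERG Ets domain (1 uM in the protein solution; 300mM KCl, 50mM Tris-HCl, 1mM EDTA, 1mM DTT, pH 7.5) received compound, then a probe mix of 5 nM fluorescein-DNA and 100nM Texas-615-DNA. Fluorescence polarization was read for both dyes.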
D1 antag: Antagonist of Human D 1 Dopamine Receptor: qHTS; AID 504652, 2011; activity change, negative = inhibition, % at 10 µM; HEK293 TREx D1 cells, calcium flux, dopamine EC80; hits give low values; 360,000 tested, 3.2% active; D(1A) dopamine receptor (Homo sapiens), P21728; in the data active = activity change below about -30%; also: % is scaled to controls: 0 for no effect and ±100 for the full control effect
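Allosteric or orthosteric antagonism assessed as attenuation of the calcium response to EC80 dopamine, added 180 s after compound, in induced HEK293 Trex D1 cells loaded with no-wash calcium dye.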
D3 antag: qHTS of D3 Dopamine Receptor Antagonist: qHTS. D(3) dopamine receptor (Homo sapiens), P35462. D3R cells, DiscoveRx beta-arrestin luminescence, antagonist mode; hits give low values. max response, negative = inhibition, %. 360,000 tested, 2.5% active. AID 652054, 2013; in the data active = max response below about -50%; inconclusive = no clear call, values can overlap the other calls; also: % is scaled to controls: 0 for no effect and ±100 for the full control effect
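Cells plated overnight at 1500 cells/well, then exposed to library compounds with dopamine controls for 90 minutes at 37 degrees C. DiscoveRx reagent added for 30–60 minutes at room temperature; luminescence read, quantitative HTS format.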
* marks the source's active call; other numbers are inactive results; ? = inconclusive; / = no result shown; ! = a repeat was not active; [ ] = dose if it differs, or a comment. Only some compounds are listed: those with a hit (about 6.1% of all), similar ones and a draw of the others.

SMILES	D1 agonist	D1 PAM	D3 ag	ERG Ets-DNA blk	D1 antag	D3 antag
Cc1ccc(OCCCCN2CCCC(C)C2)c([N+](=O)[O-])c1 (stereo unspecified)	3	-12	-18	-4%	/	-80*
CCOC(=O)C1(CCOc2ccccc2)CCN(Cc2ccc(O)c(OC)c2)CC1	16	4	-19	-10%	-24	?
Cc1ccc(CN2CCN(CC(=O)NC(C)c3ccc4c(c3)OCCO4)C2=O)cc1 (stereo unspecified)	44*	/	-1	-1%	-11	-17
Cc1ccc(NC(=O)Nc2cccs2)cc1	11	-4	-7	0%	-13	?
CS(=O)(=O)N(CC(=O)NCc1ccco1)c1ccc(Cl)cc1Cl	2	-4	0	-6%	-26	-29
Cc1cccc(CSCc2ccc(C(=O)NC(C)C)o2)c1	9	5	3	6%	-23	26
COc1ccc(-n2cc(CNCCc3nc(C)cc(C)n3)c(-c3ccccc3Cl)n2)cc1	40*	-1	-25	0%	25	-85*
COc1ccc(NC(=O)c2nc(C)c(C3(C)CC(c4ccccc4)=NO3)s2)cc1 (stereo unspecified)	6	-1	-12	-3%	4	-12
CCCOc1ccc(-c2cc(C(=O)NCC3CCCO3)c3ccccc3n2)cc1 (stereo unspecified)	0	-7	6	-5%	-17	3
CCOC(=O)c1sc(NC(=O)CSc2nc3c(cc2C#N)CCCCCC3)c(C#N)c1C	42*	-1	-25	6%	9	18
COc1ccc(N(Cc2cccs2)C(=O)c2ccc(OCC(C)C)cc2)cc1	34*	3	-19	0%	3	/
CC(C)N(CCNC(=O)c1ccc(CS(=O)(=O)c2c(Cl)cccc2Cl)o1)Cc1ccccc1	4	-1	-22	-3%	3	-70*
CC(C)c1ccccc1NC(=S)NCc1nc2ccccc2[nH]1	2	-4	-7	7%	/	3
COc1cc([C@@H]2C[C@H]3CN(c4ccccc4)C(=O)[C@]34CCCN24)cc(OC)c1OC	0	-1	4	-2%	-41*	5
CCCCNC(=S)Nc1ccc(Cl)cc1	10	3	-7	-11%	-33*	17
Cn1c(=O)oc2cc(S(=O)(=O)NCCN3CCN(c4ccccc4F)CC3)ccc21	2	-10	11	-3%	-75*	-54*
CSc1nc(-c2ccco2)cc(C(F)(F)F)c1C#N	5	0	3	-2%	1	11
COc1ccc(CCNc2nc(-c3sc(N)nc3C)cs2)cc1OC	1	-7	-1	3%	-61*	105
CCOc1ccc(C(=O)N(CC(=O)Nc2cccc(C)c2C)CC2CCCO2)cc1OC (stereo unspecified)	1	-8	1	-22%	10	-6
O=C(NN1C(=O)C2C3C=CC(O3)C2C1=O)c1cccc(O)c1 (stereo unspecified)	2	-11	2	/	-80*	3
CCOC(=O)c1oc2ccccc2c1CN1CCN(c2ccccc2)CC1	1	-2	-4	4%	4	-77*
CC(C)(C)c1cc(N)on1	7	-5	4	1%	-1	-20
Cc1cc(C(=O)N2CCCC(N3CCN(c4ccc(F)cc4)CC3)C2)c(C)o1 (stereo unspecified)	3	-8	-8	10%	-10	7
COc1cccc(OC)c1OCC(O)CN1CCN(c2ccccc2)CC1 (stereo unspecified)	3	-3	1	-3%	-11	-9
COc1ccc([C@H]2C[C@H](O)[C@@H](n3cc(-c4ccc(F)cc4)nn3)CN2C(=O)c2cccs2)cc1	/	/	71*	/	/	5
SMILES	D1 agonist	D1 PAM	D3 ag	ERG Ets-DNA blk	D1 antag	D3 antag
O=C(CCn1c(=O)c2cccn2c2cccnc21)NCCCN1CCN(c2ccc(F)cc2)CC1	/	/	-4	/	/	-67*
O=C(CN1CCN(CCOCCO)CC1)N1c2ccccc2Sc2ccc(Cl)cc21	0	2	8	4%	-6	-14
CC(C)(C)OC(=O)NCc1ccc(NC(=O)c2nc[nH]c2C(=O)NCCNC(=O)c2[nH]cnc2C(=O)Nc2ccc(CNC(=O)OC(C)(C)C)cc2)cc1	/	/	42*	2%	/	76
COc1ccnc2c1c(=O)n(Cc1cccc(Cl)c1)c(=O)n2C	1	4	4	9%	23	9
Cc1ccc(-c2noc(CCC(=O)NCC3CCN(Cc4cccc(C)c4)CC3)n2)cc1	51*	-10	-4	11%	-24	5
COc1ccc(C(=O)NCC(C)(C)SCc2c(C)cc(C)cc2C)cc1	56*	7	18	/	-61*	11
COc1ccccc1N1CCN(Cc2ccc(Br)o2)CC1	1	-6	-11	-11%	-11	-81*
COc1ccc(Cc2nnc(NC(=O)CSc3ccc(Cl)cc3)s2)cc1OC	98*	2	/	/	64	/
Cc1ccc2c(c1)/C(=C/c1ccccc1C)C(=O)N2	2	0	4	6%	-31*	-14
CCN(CC)c1ccc2cc(C(N)=O)c(=N)oc2c1	27	4	-2	-3%	-3	0
N#CCCN(C(=O)COC(=O)c1ccc(S(=O)(=O)N2CCCC2)cc1)c1cccc(Cl)c1	31*	-2	1	8%	-6	7
COc1ccc(C2OCC3(CO2)SC(=O)NC3=O)cc1 (stereo unspecified)	3	-14	3	-7%	-38*	2
CC(C)CC(=O)Nc1ccc(C(=O)COc2ccc(-c3nnco3)cc2)cc1	4	-2	2	1%	-14	16
O=C(CNC(=O)C1CCCCC1)Nc1ccccc1Cl	2	16	-13	8%	-93*	4
CCCC(=O)n1nc(-c2cccnc2)nc1NCc1ccc(OC)cc1	2	-7	57*!	5%	-7	2
CC(=O)NC(=S)Nc1ccc(S(=O)(=O)N2CCOCC2)cc1	1	-4	4	1%	-8	8
CN(C)C(CNC(=O)/C=C/c1cccc(Cl)c1)c1ccccc1 (stereo unspecified)	12	-1	-12	40µM*	-1	?
Cc1ccc(-c2csc(-c3c(N)c(C(=O)c4ccc5c(c4)OCO5)n4ccccc34)n2)cc1	5	-2	-11	1%	-17	/
